# HT1080 IDH1KD tx = qHTS for induction of synthetic lethality in tumor cells producing 2HG: qHTS for the HT-1080-IDH1KD cell line | Potency, µM (titrated, usually from 46.1 µM), for inactives: at the top dose activity, negative = toxicity, hits mostly cytotoxic | HT-1080 IDH1 knockdown viability, ATP luminescence, 48 h | hit rate 2% among 360,000 | AID 686971, 2013;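 further: potency means the concentration at half of the fitted maximal effect; 0% = DMSO wells and -100% = cell-free medium wells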
#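 Luminescent ATP read-out (CellTiter-Glo, 10 min at room temperature) after 48 h compound exposure at 37 °C gave viability of IDH1-knockdown HT-1080 cells. Activity was normalised to DMSO and cell-free wells, then fitted as concentration-response curves.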
# TDP1 cell noCPT = qHTS for Inhibitors of human tyrosyl-DNA phosphodiesterase 1 (TDP1): qHTS in cells in absence of CPT; DT40 Tdp1-/- hTDP1 cells, no CPT, ATP luminescence, 48 h; hit rate 15% among 420,000; Potency, µM (titrated, usually from 46.2 µM), for the others: top-dose activity change, negative = growth inhibition, most hits filed as inhibitors; AID 686978, 2013; further: potency means the concentration at half of the fitted maximal effect; nearly all actives have a fitted effect of over 55% in size
#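 Chicken DT40 Tdp1-/- cells stably complemented with human TDP1 were seeded at 400 cells/well with DMSO in place of 20 nM camptothecin. After compound pinning, cells grew at least 48 hr at 37 °C; viability read by CellTiter-Glo luminescence.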
# HT1080NT lethal = qHTS for induction of synthetic lethality in tumor cells producing 2HG: qHTS for the HT-1080-NT fibrosarcoma cell line | Potency, µM (titrated, usually from 46.1 µM), inactives show at the top dose activity, negative = less viability, most hits filed as cytotoxic | HT-1080-NT fibrosarcoma viability, CellTiter-Glo ATP luminescence, 48 h | hit rate 1.6% among 360,000;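 further: NT is the 2HG producing partner of a matched IDH1 knockdown line; potency means the concentration at half of the fitted maximal effect; 0% = DMSO-treated cells and -100% = media-only wells without cells; nearly all actives have a fitted effect of over 55% in size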
#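 Viability by CellTiter-Glo luminescence after 48 h compound exposure at 37C of HT-1080-NT cells (750/well, RPMI, 5% FBS). % activity scaled between DMSO wells and medium-only wells, then curve-fitted and categorized by curve class.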
# DT40 TDP1 CPT = qHTS for Inhibitors of human tyrosyl-DNA phosphodiesterase 1 (TDP1): qHTS in cells in presence of CPT. chicken DT40 Tdp1-/-;hTDP1 cells + 20 nM CPT, ATP luminescence, 48 h. hit rate 12% among 420,000. Potency, µM (highest dose often 46.2 µM), without a hit: at the highest dose activity change, negative = growth inhibition, most hits filed as inhibitors; further: potency means the concentration at half of the fitted maximal effect; nearly all actives have a fitted effect of over 55% in size
#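 Chicken DT40 Tdp1-/- cells stably complemented with human TDP1 were seeded at 400 cells/well in medium containing 20 nM camptothecin, exposed to pin-transferred compounds, and grown at 37 °C for at least 48 hr. Viability was read as ATP luminescence.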
# IL1B secr inh = qHTS for Inhibitors of Inflammasome Signaling: IL-1-beta AlphaLISA Primary Screen | THP-1 LPS/ATP IL-1B secretion, AlphaLISA, 16 h; stronger effect = lower value | activity change, % at 57.5 µM | hit rate 4.7% among 360,000 | AID 743279, 2014; in the data active means activity change below about -50%; inconclusive means mostly about -30% to -49%
#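 Secreted IL-1B measured by AlphaLISA bead assay after 16 h compound exposure of THP-1 cells; compounds (final up to 57.5 uM) added 1 h before LPS (250 ng/mL) and ATP (1.25 mM) stimulation; lower signal means less secretion.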
# An asterisk follows results filed as active; ? = inconclusive; . = not tested or not shown. Sampled rows, rich in hits. Any-hit rate of the full collection: about 19%. Unless noted, the call rests on the fitted dose curve; in most records, active means well fitted curve in the direction sought with a large enough effect; inconclusive means small, poorly fitted or top-dose-only effect, or another doubt; inactive means no such curve, though single readings can be large; an effect the other way counts as inactive or inconclusive. Unless noted, on the % scale 0 is the no-effect control and ±100 the full control effect.
SMILES,HT1080 IDH1KD tx,TDP1 cell noCPT,HT1080NT lethal,DT40 TDP1 CPT,IL1B secr inh
CCOC(=O)C1=CC[C@@H](c2cccc(Br)c2)N(S(=O)(=O)c2ccc(F)cc2)[C@H]1c1cccc(Cl)c1,-6%,10µM*,0%,21µM*,11
Cc1cc(C)nc(-n2nc(C)cc2Nc2ccccc2)n1,-15%,5.2µM*,-20%,2.6µM*,0
COc1ccc(Br)cc1/C=C/C(=O)Nc1ccc(C)cc1,?,16µM*,-28%,16µM*,-67*
CC(C(=O)Nc1ccc(Cl)cc1Cl)N1C(=O)NC2(CCCC2)C1=O (stereo not drawn),-4%,?,8%,-15%,-12
Nc1nc2ccc(Cl)cc2cc1C(=O)NCCCN1CCOCC1,6%,-14%,20%,8%,27
O=C(O)CC/C(=C\c1ccc(Cl)c([N+](=O)[O-])c1)c1nc2ccccc2s1,-1%,-1%,-4%,?,17
COc1ccc(NC(=O)c2[nH]c(C)c(C(C)=O)c2C)cc1Cl,-15%,?,-16%,2.1µM*,-8
Cc1cc(NC(=O)CSc2nnc(CNC(=O)c3c(F)cccc3F)o2)no1,21%,24%,19%,19%,-3
Cc1cccc(N2CCN(C(=O)c3ccc(NC(=O)c4nsc5ccccc45)cc3)CC2C)c1 (stereo not drawn),.,6.5µM*,.,9.2µM*,.
O=C(Nc1nnc(S(=O)(=O)N2CCCC2)s1)c1ccccc1F,1%,?,-2%,-6%,-59*
COCCN(CCOC)C(=S)Nc1ccccc1,11%,-19%,-11%,5%,-1
Cc1oc(-c2ccccc2)nc1CNS(=O)(=O)c1ccc(Cl)cc1,.,-30%,.,?,.
Cc1cc(OCC(O)CN(C)C(=O)C(C)Oc2ccccc2)ccc1Cl (stereo not drawn),-2%,?,0%,?,9
CCn1ncc(CN2CCCC(C(=O)Nc3cccc(-c4cc5ccccc5[nH]4)c3)C2)c1C (stereo not drawn),?,?,?,21µM*,-94*
CCCCN1C(=O)C(O)(c2ccccc2)c2cc(Br)ccc21 (stereo not drawn),14%,4%,2%,?,-14
COc1ccc2[nH]c(C(=O)c3ccccc3)cc2c1,.,0.15µM*,.,0.13µM*,.
Cc1ccc(S(=O)(=O)NCC(=O)OCC(=O)c2ccc(Cl)s2)cc1,2%,-8%,11%,-1%,20
CCOc1ccccc1C1CC(=O)NC2=C1C(=O)CCC2 (stereo not drawn),23µM*,16µM*,?,?,23
CC1CCN(S(=O)(=O)c2ccc(NC(=O)c3cccs3)cc2)CC1,-22%,?,-10%,?,-4
COc1ccccc1N1CCN(C(=O)c2sc3ncn(CC(=O)N4CCC(C)CC4)c(=O)c3c2C)CC1,-13%,1.8µM*,-22%,?,19
Cn1nc([N+](=O)[O-])nc1Sc1cccc2cccnc12,-12%,21µM*,-21%,6.5µM*,90
